Inconclusive results are not listed. A call without a number means that no potency is given here. Active and inactive are the calls of the source. The call rests on the fitted dose curve; in most records, active means well fitted inhibition curve with a large enough effect; inconclusive means small, poorly fitted or top-dose-only effect, or effect the other way; inactive means flat fitted curve, though single readings scatter.

For the assay, the target named is Lysosomal acid glucosylceramidase (Homo sapiens) (UniProt P04062). Description: qHTS Assay for Inhibitors and Activators of N370S glucocerebrosidase as a Potential Chaperone Treatment of Gaucher Disease: Activity in Non-Mutant Spleen Homogenate Using a Red Fluorescent Substrate. Conditions: red fluorogenic substrate GCase activity; series mostly up to 50.2 µM. The text has this: NIH Chemical Genomics Center [NCGC]
Chain of Lysosomal acid glucosylceramidase (Homo sapiens) (P04062 whole entry, looked up): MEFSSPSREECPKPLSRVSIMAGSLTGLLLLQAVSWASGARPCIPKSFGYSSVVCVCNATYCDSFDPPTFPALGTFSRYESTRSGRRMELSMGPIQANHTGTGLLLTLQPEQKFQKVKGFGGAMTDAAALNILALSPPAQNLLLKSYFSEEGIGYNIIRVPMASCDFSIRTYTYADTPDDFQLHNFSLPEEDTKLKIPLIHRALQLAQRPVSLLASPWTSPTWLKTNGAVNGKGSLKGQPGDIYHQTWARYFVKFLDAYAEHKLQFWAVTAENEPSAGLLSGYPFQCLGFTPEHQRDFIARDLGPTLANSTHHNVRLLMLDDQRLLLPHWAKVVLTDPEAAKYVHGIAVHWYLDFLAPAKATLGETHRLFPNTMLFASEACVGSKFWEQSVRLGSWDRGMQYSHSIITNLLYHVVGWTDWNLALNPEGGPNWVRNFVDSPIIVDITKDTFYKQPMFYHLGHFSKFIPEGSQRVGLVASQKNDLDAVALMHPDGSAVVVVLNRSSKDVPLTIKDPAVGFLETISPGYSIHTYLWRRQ
NIH Molecular Libraries Probe Production Centers Network [MLPCN]
Assay Submitter (PI): Wei Zheng
Glucocerebrosidase (GC) catalyzes the hydrolysis of beta-glucocerebroside to glucose and ceramide in lysosomes. Mutations in the glucocerebrosidase gene result in Gaucher disease, an autosomal recessive lysosomal storage disorder. Many of the mutations encountered in patients with Gaucher disease are missense alterations that may cause misfolding, decreased stability and/or mistrafficking of this lysosomal protein. […] These inhibitors include iminosugar analogs and three non-iminosugar inhibitors identified from a previous HTS of 62,000 compounds with the wild type recombinant enzyme. However, the enhancement of enzyme activity by the chaperone action of an enzyme inhibitor must be balanced against the direct inhibition of the enzyme. An enzyme activator could also function as a chaperone by binding to the enzyme and helping to correct its misfolding and mistrafficking. While activators for GC have not yet been identified, they may have better therapeutic potential than inhibitors. Therefore the discovery and development of chemical activators may provide a new strategy for the chaperone therapy.
We have optimized a new assay using N370S mutant GC derived from the spleen of a Gaucher patient. […] In addition, the MLPCN compound library has expanded, which increases the chance of finding new and better probes.
This confirmation assay tests for compound activity in spleen homogenate containing wildtype enzyme using an alternate resorufin-based substrate.
NCGC Assay Protocol Summary:
This is a fluorogenic enzyme assay with resorufin-beta-D-glucopyranoside as the substrate and wildtype glucocerebrosidase from human spleen homogenate as the enzyme preparation. Upon the hydrolysis of this fluorogenic substrate, the resulting product, […] which can be detected by a standard fluorescence plate reader. Data were normalized to the controls for basal activity (without enzyme) and 100% activity (with enzyme). The AC50 values were determined from concentration-response data modeled with the standard Hill equation.
Assay buffer: 50 mM citric acid (titrated with potassium phosphate to pH 5.0), 100 mM potassium chloride, 10 mM sodium chloride, 1 mM magnesium chloride, 0.01% Tween-20.
1536-well assay protocol:
(1) Add 2 ul/well of spleen homogenate (27 ug final)
(2) Add 23 nL compounds in DMSO solution. The final titration was 0.5 nM to 58 uM.
(3) Add 2 ul of substrate (1 mM final)
(4) Incubate at 37C for 40 min.
(5) Add 2 ul stop solution (1M NaOH and 1M Glycine mixture, pH 10)
(6) Detect the assay plate in a ViewLux plate reader (PerkinElmer) with Ex=365 nm and Em=440nm.
Keywords: Glucocerebrosidase, beta-glucosidase, Gaucher Disease, pharmacological chaperone, chaperone therapy, high throughput screening, glucocerebrosidase inhibitor, MLSMR, MLSCN, NIH Roadmap, qHTS and NCGC
Background: In qHTS, concentration-response curves come from the screen itself.
In the case of `O=S(=O)(c1ccc(F)cc1)N1CCN(c2nc(-c3ccc(F)cc3)nc3cc(Cl)ccc23)CC1`, the Potency entry was “inactive”.
As to `Cc1ccccc1-c1nccc(NCc2cccs2)n1`, the Potency is 14.1 µM (active).
Next, `c1ccc2c(NCC3CCCO3)nc(N3CCOCC3)nc2c1` (stereo not given): “inactive”; `Cc1cc(C)n2ncc(C(=O)Nc3ccc(Cl)c(Cl)c3)c2n1`: “inactive”.
Turning to `COc1cccc(NC(=O)CSc2nc3ccccc3c(=O)n2Cc2cccs2)c1`, the Potency entry is “inactive”.
Next, `N#Cc1ccccc1Sc1ccccc1C(=O)OCC(=O)NC12CC3CC(CC(C3)C1)C2`: “inactive”; `Cc1ccc(-c2nc(N3CCN(S(=O)(=O)c4ccc(F)cc4)CC3)c3ccc(Cl)cc3n2)cc1`: “inactive”.
For the compound `O=C(Nc1ccccc1)c1ccc(NS(=O)(=O)c2ccccc2)cc1`, the Potency entry is “inactive”.
With `O=S(=O)(c1ccc(Cl)cc1)N1CCN(c2nc(-c3cccc(Br)c3)nc3ccccc23)CC1`, the Potency entry was “inactive”.
Next, `O=S(=O)(c1ccc(C(F)(F)F)cc1)N1CCN(c2nc(-c3cccs3)nc3ccccc23)CC1`: 1.26 µM (active); `Cc1ccc(S(=O)(=O)Nc2ccc(C(=O)NCc3ccccc3)cc2)cc1`: “inactive”; `Cc1cc(Nc2cccc(Cl)c2)nc2ccc(NC(=O)C3CCC(C)CC3)cc12` (stereo not given): “inactive”.
Regarding `CC(C)(C)c1ccc(S(=O)(=O)N2CCN(c3nc(-c4cccs4)nc4ccccc34)CC2)cc1`, the Potency was 1.12 µM (active).
Next, `O=S(=O)(c1cccc(Cl)c1)N1CCN(c2nc(-c3cccs3)nc3ccccc23)CC1`: 1.26 µM (active); `COc1cc(OC)c2c(N)c(C#N)c(C(F)(F)C(F)(F)F)nc2c1`: “inactive”; `O=S(=O)(c1ccccc1Br)N1CCN(c2nc(-c3cccs3)nc3ccccc23)CC1`: 0.562 µM (active).
With `CC(=O)c1ccc(S(=O)(=O)N2CCN(c3nc(-c4cccs4)nc4ccccc34)CC2)cc1` the figure was 1.12 µM (active).
With `O=S(=O)(c1ccc(F)cc1)N1CCN(c2nc(-c3cccc(Br)c3)nc3ccccc23)CC1` the entry was “inactive”; with `CCOC(=O)c1ccc(S(=O)(=O)N2CCN(c3nc(-c4cccs4)nc4ccccc34)CC2)cc1`, 0.794 µM (active).
Regarding `COC(=O)c1ccccc1NC(=O)c1ccc2c(c1)C(=O)N(Cc1ccccc1)C2=O`, the Potency result is “inactive”.
